Assay outcomes: PubChem, Broad Institute
PfHsp90 set2: growth inhibition of PfHsp90-expressing yeast, primary screen, antimalarial PfHsp90 inhibitor project, S. cerevisiae, BacTiter-Glo luminescence, single point, set 2; BacTiter-Glo ATP, 48 h; yeast lacking PDR1 and PDR3 efflux regulators; inhibition, % at 9.4 µM; 310,000 compounds, 0.32% hits; AID 504621, 2011;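 active = every replicate shows inhibition above about 80%, whatever the replicate mean, limit read from the data; inconclusive = mean inhibition reaches the set limit but some replicate falls short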;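 also: 0% = DMSO neutral controls and 100% = 20 µM radicicol positive controls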
Shn3 inh set2: reduction of Shn3 3'UTR firefly luciferase signal, primary screen, Schnurri-3 inhibitor project, cell-based, Clone20 osteoblasts, set 2 | Clone20 osteoblast Shn3 3'UTR firefly luciferase, 24 h | inhibition, % at 12.5 µM | 360,000 compounds, 0.52% hits | AID 588674, 2011;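 active = mean inhibition of at least 75% with every replicate also reaching 75%; inconclusive = mean inhibition at least 75% but some replicate below; inactive = mean inhibition below 75%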;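 also: 0% = median of neutral control wells and 100% = pilot-screen positive control compound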
Beta apoptosis: inhibitors of cytokine-induced beta cell apoptosis, primary screen, luminescence | 300,000 compounds, 0.8% hits | INS-1E cytokine-induced death, ATP luminescence, 48 h; percent of positive-control rescue, neutral wells zero | protection from apoptosis, % (test concentration not listed);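 active = Every replicate reaches about 75%, or at least half do and their mean reaches it too, limit read from the data; inconclusive = At least half of replicates reach the limit but their mean does not; inactive = Under half of replicates reach the limit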;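 also: 0% = cytokine-treated negative control wells and 100% = positive control rescue; higher means more ATP so stronger rescue from cytokine killing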
CSC inhib: cancer stem cell viability inhibitors, primary screen, luminescence; cancer stem cell-like cells viability; inhibition, % at 7.5 µM; 300,000 compounds, 1.1% hits; AID 2717, 2010; in the data active = inhibition above about 75%; inconclusive = no clear call, values can overlap the other calls; tested in HMLE shEcad cells
Calb FLC: C. albicans growth inhibition with fluconazole, primary screen, CaCi-2 strain, Alamar Blue fluorescence; C. albicans CaCi-2 (fluconazole-resistant clinical isolate) + fluconazole, 48 h; growth inhibition, % (no concentration beside the values); 300,000 compounds, 0.57% hits; AID 1979, 2009;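 active = growth inhibition above about 58% in most replicates, limit read from the data, passing the limit was not always enough; inconclusive = exactly half the replicates above a set limit; inactive = most replicates below a set limit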;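 also: all wells also contain fluconazole at 8 µg/ml as a sub-toxic cotreatment; 0% = median of DMSO wells and 100% = median of geldanamycin control wells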
An asterisk follows results filed as active. In the library only some 2.2% were active in any assay of this set; here they are far more common.

What do the screens show for `CC1(c2ccc(Cl)cc2Cl)OCC(Cn2cncn2)O1` (configuration not stated)?
PfHsp90 set2: -2; Shn3 inh set2: 3; Beta apoptosis: 5; CSC inhib: -13; Calb FLC: 2

How did CCCCn1c(O)c(C=NC2CCCCC2N)c(=O)[nH]c1=O (configuration not stated) do in these assays?
PfHsp90 set2: -1; Shn3 inh set2: 0; Beta apoptosis: -3; Calb FLC: 0

How did C=C(C=O)C[C@@H]1C[C@H](O)C2OC3C[C@]4(C)OC5/C=C\CC6OC7C(CC=CCC6OC5CCCC4OC3CC2O1)OC1CC2OC3CC(=O)OC3C[C@@H](C)C[C@@]2(C)OC1C[C@@H]7C (some centres not stated) do in these assays?
Beta apoptosis: 124*; CSC inhib: 104*; Calb FLC: 12

Results for CC1CCOC(=O)C=CC=CC(=O)OC2CC3OC4C5OC5(C)C(O)CC4(COC(=O)C1O)C2(C)C31CO1 (configuration not stated) ?
PfHsp90 set2: -8; Shn3 inh set2: 97*

How did Oc1c(Br)c(Br)c(Br)c(Br)c1Br do in these assays?
PfHsp90 set2: -31; Shn3 inh set2: -1; Beta apoptosis: -1; CSC inhib: 101*

How did CCCCCCCCn1sccc1=O do in these assays?
PfHsp90 set2: active; Shn3 inh set2: inconclusive; Beta apoptosis: 2; CSC inhib: 60

How did COc1cc(/C=C/[N+](=O)[O-])ccc1OC(=O)c1cccnc1 do in these assays?
PfHsp90 set2: 109*; Shn3 inh set2: -8; Beta apoptosis: 12; CSC inhib: 66; Calb FLC: 13

What do the screens show for `COc1ccc(OC)c(N2C(=O)NC(=O)/C(=C/c3ccc([N+](=O)[O-])s3)C2=O)c1`?
PfHsp90 set2: 105*; Shn3 inh set2: 3; Beta apoptosis: -2; CSC inhib: -2; Calb FLC: -6

How did CC[C@H](C)/C=C(C)/C=C/C1=CC2=C(Cl)C(=O)[C@@](C)(OC(C)=O)C(=O)C2=CO1 do in these assays?
PfHsp90 set2: 106*; Shn3 inh set2: 2; Beta apoptosis: 2; CSC inhib: -15; Calb FLC: 1

How did O=C1C2CCCC1C(N1CCCC1)CC2 (configuration not stated) do in these assays?
PfHsp90 set2: 4; Shn3 inh set2: 14; Beta apoptosis: -16; CSC inhib: -9; Calb FLC: -5

Results for CC1=CC2OC3CC4OC(=O)C=CC=CC(=O)OCCC(C)C(O)C(=O)OCC2(CC1)C4(C)C31CO1 (configuration not stated) ?
PfHsp90 set2: 105*; Shn3 inh set2: 98*

Results for COc1cccc2c1O[C@H]1C(=O)CC[C@H]3CN(C)CCC231 (some centres not stated) ?
PfHsp90 set2: -9; Shn3 inh set2: 89*; Beta apoptosis: 1; CSC inhib: -11; Calb FLC: 18

What do the screens show for `CSCCC(c1nnnn1Cc1ccccc1)N1CCC(n2c(=O)[nH]c3ccccc32)CC1` (configuration not stated)?
Shn3 inh set2: 79

What do the screens show for `O=[N+]([O-])c1ccc(N(CCO)CCO)c2c1no[n+]2[O-]`?
Shn3 inh set2: 52

What do the screens show for `O=c1c2ccccc2nc(/C=C/c2ccccc2F)n1-c1ccccc1O`?
PfHsp90 set2: 8; Shn3 inh set2: -8; Beta apoptosis: 14; CSC inhib: 98*; Calb FLC: 1

What do the screens show for `C=CCn1c(O)c(C(C)=NC(C)c2ccccc2)c(=O)[nH]c1=O` (configuration not stated)?
PfHsp90 set2: 7; Shn3 inh set2: -13; Beta apoptosis: -10; CSC inhib: 3; Calb FLC: -7

What do the screens show for `Oc1ccc(O)c2c1C1(Cl)C(Cl)=C(Cl)C2(Cl)C1(Cl)Cl`?
PfHsp90 set2: 107*; Shn3 inh set2: 27

What do the screens show for `O=c1[nH]c2ccccc2n1C1CCN(C(CCc2ccccc2)c2nnnn2Cc2ccccc2)CC1` (configuration not stated)?
Shn3 inh set2: 85*

What do the screens show for `CCCCCn1c(=O)c(C(=O)NC(C)c2ccccc2)c(O)c2ccccc21` (configuration not stated)?
PfHsp90 set2: 4; Shn3 inh set2: inconclusive; Beta apoptosis: 109*; CSC inhib: 34; Calb FLC: -4

How did O=c1[nH]c(O)c(N=Nc2ccc(SC(F)F)cc2)c(=O)[nH]1 do in these assays?
PfHsp90 set2: -1; Shn3 inh set2: -29; Beta apoptosis: 1; CSC inhib: 4; Calb FLC: 4

Results for CC(N)C(=O)NC1C2C(=C(O)CC(O)C2O)C(=O)OC1(C)C(Cl)Cl (configuration not stated) ?
PfHsp90 set2: -2; Shn3 inh set2: 96*

How did CNc1ccc2oc(C[C@H]3O[C@@]4(CC[C@H]3C)O[C@H]([C@H](C)C(=O)c3ccc[nH]3)[C@H](C)C[C@H]4C)nc2c1C(=O)O do in these assays?
PfHsp90 set2: 111*; Shn3 inh set2: 97*; Beta apoptosis: 109*; CSC inhib: 106*

How did C[C@]12CC[C@@H](O)C[C@@H]1CC[C@@H]1[C@@H]2CC[C@]2(C)C(=O)[C@H](O)C[C@@H]12 do in these assays?
Shn3 inh set2: 9

Results for O=c1[nH]c(=S)[nH]c(O)c1C(c1ccccn1)c1c(O)[nH]c(=S)[nH]c1=O ?
PfHsp90 set2: 0; Shn3 inh set2: 15; Beta apoptosis: -7; CSC inhib: -9; Calb FLC: 1

What do the screens show for `CC1=CC(C)CC(C)OC(=O)CC(c2ccc(O)cc2)NC(=O)C(Cc2c(Br)[nH]c3ccccc23)N(C)C(=O)C(C)NC(=O)C(C)C1` (configuration not stated)?
PfHsp90 set2: 105*; Shn3 inh set2: 67

How did CCCCC/C=C\C/C=C\C/C=C\C/C=C\CCCC(=O)Nc1ccc(O)cc1 do in these assays?
CSC inhib: 85*; Calb FLC: 20

What do the screens show for `CCCCCCn1c(=O)c(C(=O)Nc2ncccc2C)c(O)c2ccccc21`?
PfHsp90 set2: 12; Shn3 inh set2: 44; Beta apoptosis: 82*; CSC inhib: 6; Calb FLC: 3

What do the screens show for `C=CCn1c(O)c(C(C)=Nc2ccc(C(=O)O)cc2)c(=O)[nH]c1=O`?
PfHsp90 set2: -8; Shn3 inh set2: 7; Beta apoptosis: 1; CSC inhib: -17; Calb FLC: -8

Results for COC(=O)C1=C(C(=O)OC)SC2(S1)C(C(=O)OC)=C(C(=O)OC)Sc1c2ssc1=O ?
PfHsp90 set2: 117*; Shn3 inh set2: 98*
